Bioassay records: PubChem, National Center for Advancing Translational Sciences (NCATS)
This is a sample that favours compounds with a hit; in the whole collection about 3% have one here.
A549 tox-1: A549 cytotoxicity, counter-screen for Nrf2 inhibitors; Potency, µM (series often up to 46 µM), for the others: top-dose activity change, negative = cytotoxicity, most hits filed as inhibitors; 390,000 compounds, 0.16% hits; A549 ARE-Fluc cells, CellTiter-Fluor viability, 18-24 h; AID 504648; further: on the % scale 0 is the no-effect control and ±100 the full control effect
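A549 ARE-Fluc cells in 5% FBS OPTI-MEM, 5000 cells/well, rested 2 h then exposed to compounds in concentration-response for 18-24 h at 37 °C. Viability by CellTiter-Fluor fluorescence (Ex 405/Em 525) after 30 min; luciferase luminescence (BugLite, 15 min, RT) read afterwards.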
Nrf2 activator: activators of Nrf2 (ARE) signaling. Potency, µM (top dose mostly 46.1 µM), without a hit: at the highest dose activation, usual class: activators. AREc32 ARE-luciferase reporter (MCF7-derived line), luminescence, 24 h. AID 624171. 410,000 compounds, 0.31% hits; further: % of control where 0% means no effect; nearly all actives have a fitted effect of over 65% in size
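Luciferase luminescence (Steady-Glo, 30 min at room temperature) served as the read-out of ARE activation in AREc32 cells treated with compounds for 24 hr at 37 deg C.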
TrxR1 inh: inhibitors of rat thioredoxin reductase 1; 390,000 compounds, 1% hits; O89049; recombinant rTrxR1, NADPH fluorescence consumption, selenite substrate; Potency, µM (doses to about 114 µM), without a hit: top-dose activity change, negative = inhibition, hits mostly inhibitors; further: on the % scale 0 is the no-effect control and ±100 the full control effect; nearly all actives have a fitted effect of over 65% in size
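Rat TrxR1 (90 nM in the dispensed reagent) was pre-reduced with 400 uM NADPH for 5 min at room temperature, then incubated with compound for 15 min. After 400 uM selenite was added, NADPH fluorescence (Ex 340/Em 450 nm) was followed for 8 min.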
Nrf2 block: inhibitors of Nrf2 signaling. Potency, µM (highest dose often 46 µM), inactives show at the top dose activity change, negative = inhibition, hits mostly inhibitors. A549 ARE-Fluc reporter, luciferase luminescence, 18-24 h. AID 504444. 360,000 compounds, 2.1% hits; further: on the % scale 0 is the no-effect control and ±100 the full control effect; nearly all actives have a fitted effect of over 60% in size
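In this cell-based qHTS, ARE-driven firefly luciferase in A549 cells reports Nrf2 activity; the luminescent signal after BugLite lysis is the measured value, with a prior CellTiter-Fluor read for cell health.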
GALK inhibitor: galactokinase (human) inhibition; Purified GALK, Kinase-Glo residual ATP luminescence; Potency, µM (series often up to 57.5 µM), for the others: at the top dose activity change, negative = inhibition, most hits filed as inhibitors; 270,000 compounds, 0.007% hits; AID 1868; further: on the % scale 0 is the no-effect control and ±100 the full control effect
Target sequence (P51570 whole entry, looked up): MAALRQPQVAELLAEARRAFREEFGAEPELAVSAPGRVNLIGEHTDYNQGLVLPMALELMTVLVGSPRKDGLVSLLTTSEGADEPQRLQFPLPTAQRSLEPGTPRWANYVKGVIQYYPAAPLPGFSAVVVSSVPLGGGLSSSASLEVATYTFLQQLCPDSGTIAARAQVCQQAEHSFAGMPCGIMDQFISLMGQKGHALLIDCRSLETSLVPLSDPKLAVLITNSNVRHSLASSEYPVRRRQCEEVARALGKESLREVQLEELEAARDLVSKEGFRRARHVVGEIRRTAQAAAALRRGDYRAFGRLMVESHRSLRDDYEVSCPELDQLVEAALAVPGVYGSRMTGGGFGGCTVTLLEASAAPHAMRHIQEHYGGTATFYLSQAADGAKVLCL
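The enzyme phosphorylates galactose (100 uM) using ATP (35 uM); inhibition is detected as higher residual ATP, quantified by bioluminescence after 1 h reaction at room temperature, pH 8.0.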
TrxR1 substrate: rat thioredoxin reductase 1 substrate activity | O89049 | Potency, µM (series often up to 114 µM), for the others: top-dose activity change, negative = substrate turnover | purified TrxR1 substrate turnover, NADPH consumption readout | 390,000 compounds, 0.01% hits | AID 588456; further: on the % scale 0 is the no-effect control and ±100 the full control effect; nearly all actives have a fitted effect of over 50% in size
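Rat TrxR1, dispensed at 90 nM, was prereduced with 400 uM NADPH (final) for 5 min at ~22 deg C, then incubated with compound 15 min before 400 uM selenite. A first-read NADPH fluorescence drop versus no-compound background flagged substrates.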
FLuc counter 3: firefly luciferase inhibition, Nrf2 hit validation. shares compounds with Nrf2 block. purified firefly luciferase, luminescence inhibition. Potency, µM (titrated, usually from 57.5 µM), for inactives: at the highest dose activity change, negative = inhibition, hits mostly inhibitors. 1,400 compounds, 4% hits. AID 720522; further: on the % scale 0 is the no-effect control and ±100 the full control effect; nearly all actives have a fitted effect of over 65% in size
A549 tox-2: toxic to A549 ARE-Fluc cells in Nrf2 counterscreen | AID 720523 | shares compounds with Nrf2 block | 1,400 compounds, 2% hits | A549 ARE-Fluc cells, cytotoxicity counterscreen | Potency, µM (doses to about 46.1 µM), for inactives: at the highest dose activity change, negative = cytotoxicity, actives largely listed as inhibitors;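 further: cells exposed to compounds for 18 to 24 hours; on the % scale 0 is the no-effect control and ±100 the full control effect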
Nrf2 ARE inh: reduces Nrf2 ARE reporter signal in A549 cells. 1,400 compounds, 74% hits. Potency, µM (highest dose often 46.1 µM), for the others: top-dose activity change, negative = inhibition, hits mostly inhibitors. A549 ARE-firefly luciferase reporter, luminescence. shares compounds with Nrf2 block. AID 720524; further: on the % scale 0 is the no-effect control and ±100 the full control effect; nearly all actives have a fitted effect of over 65% in size
The depositor's hits bear a star; [ ] = dose if it differs, or a comment. The call rests on the fitted dose curve; in most records, active means well fitted curve in the direction sought with a large enough effect; inconclusive means small, poorly fitted or top-dose-only effect, or another doubt; inactive means no such curve, though single readings can be large; an effect the other way counts as inactive or inconclusive. Potency means the concentration at half of the fitted maximal effect.

Screening C[C@]12C[C@H](O)[C@H]3[C@@H](CCC4=CC(=O)CC[C@@]43C)[C@@H]1CC[C@@H]2C(=O)CO returned A549 tox-1 -8%, Nrf2 activator 3%, TrxR1 inh 25%[57.1 µM], Nrf2 block 0.41µM*, GALK inhibitor 5%, TrxR1 substrate 12%[57.1 µM], FLuc counter 3 2%, A549 tox-2 -5% and Nrf2 ARE inh 1.3µM*.
COc1ccccc1-c1noc(CCC(=O)N2CCN(c3cc(C)ccc3C)CC2)n1 was read as A549 tox-1 inconclusive, Nrf2 activator 4%, TrxR1 inh 4%, Nrf2 block 4.6µM*, TrxR1 substrate -6%, FLuc counter 3 3%, A549 tox-2 0% and Nrf2 ARE inh -25%.
COc1ccc2ccc3cccc[n+]3c2c1 was read as A549 tox-1 -12%, Nrf2 activator 4%, TrxR1 inh -31%, Nrf2 block 4.6µM*, TrxR1 substrate 927%, FLuc counter 3 -2%, A549 tox-2 -14% and Nrf2 ARE inh 23µM*.
Screening COc1ccc2c(c1)CCc1c(C(=O)Nc3c(C)nn(Cc4ccc(Cl)c(Cl)c4)c3C)noc1-2 returned A549 tox-1 -6%, Nrf2 activator -1%, TrxR1 inh 1%, Nrf2 block 4.6µM*, TrxR1 substrate -4%, FLuc counter 3 0%, A549 tox-2 -9% and Nrf2 ARE inh 9.2µM*.
COCC(C)n1c(SCc2cc(C(=O)OC)c(C)o2)nc2ccccc2c1=O (configuration not stated) was read as A549 tox-1 8%, Nrf2 activator -1%, TrxR1 inh 3%, Nrf2 block inconclusive, GALK inhibitor -2% and TrxR1 substrate -6%.
`COc1ccc(NC(=O)COC(=O)c2c3c(nc4ccccc24)CCCC3)cc1` gave A549 tox-1 -11%, Nrf2 activator -1%, TrxR1 inh -3%[57.1 µM], Nrf2 block inconclusive and TrxR1 substrate 3%[57.1 µM].
COc1cc(OC)c(/C=C/c2cc3c4ccccc4ccc3[n+](C)c2)c(OC)c1 was read as TrxR1 inh -17%, TrxR1 substrate 247%, FLuc counter 3 6.7µM*, A549 tox-2 -15% and Nrf2 ARE inh 4.6µM*.
`O=C(Cn1nc(N2CCN(c3ccccc3)CC2)ccc1=O)Nc1ccc(F)cc1F` gave A549 tox-1 -3%, Nrf2 activator 3%, TrxR1 inh 8%[57.1 µM], Nrf2 block 1% and TrxR1 substrate 2%[57.1 µM].
COc1ccc(C)cc1NC(=O)CSc1ccc(-c2sc(C)nc2C)nn1 was read as A549 tox-1 -20%, Nrf2 activator 0%, TrxR1 inh 6%, Nrf2 block 9.2µM*, GALK inhibitor -6%, TrxR1 substrate -4%, FLuc counter 3 inconclusive, A549 tox-2 -19% and Nrf2 ARE inh inconclusive.
`c1ccc2c(c1)OCC(CNc1ncnc3sccc13)O2` (configuration not stated) gave A549 tox-1 -5%, Nrf2 activator 6%, TrxR1 inh 9%, Nrf2 block 1.5µM*, GALK inhibitor 1%, TrxR1 substrate 3%, FLuc counter 3 -23%, A549 tox-2 -4% and Nrf2 ARE inh 1.2µM*.
Screening O=C(c1ccc(S(=O)(=O)Nc2ccc(F)cc2)cc1)N1CCN(c2ccccn2)CC1 returned A549 tox-1 inconclusive, Nrf2 activator 2%, TrxR1 inh 13%[57.1 µM], Nrf2 block 2.9µM*, GALK inhibitor 4%, TrxR1 substrate -5%[57.1 µM], FLuc counter 3 -1%, A549 tox-2 -5% and Nrf2 ARE inh 15µM*.
`COc1ccc(NC(=O)c2c(-c3ccccc3)c(-c3ccccc3)nn(C)c2=O)c(OC)c1` gave A549 tox-1 -12%, Nrf2 activator 0%, TrxR1 inh 7%, Nrf2 block 10% and TrxR1 substrate 0%.
Screening CC(C)CCNC(=O)c1cc2cc(S(=O)(=O)N3CCCCC3)ccc2n1C returned A549 tox-1 -5%, Nrf2 activator -1%, TrxR1 inh 17%[57.1 µM] and TrxR1 substrate -1%[57.1 µM].
Screening COc1cccc2cc(-c3nnc(Nc4c(F)cccc4F)s3)c(=O)oc12 returned A549 tox-1 1%, Nrf2 activator 14%, TrxR1 inh 10%[57.1 µM] and TrxR1 substrate 3%[57.1 µM].
`COc1cc(C(=O)NCc2cccnc2)ccc1OCC(=O)Nc1cccc(C(F)(F)F)c1` gave A549 tox-1 2%, Nrf2 activator 3%, TrxR1 inh 18%, Nrf2 block 6.5µM*, TrxR1 substrate 8%, FLuc counter 3 2%, A549 tox-2 -8% and Nrf2 ARE inh 16µM*.
For Cc1cccc2sc(NNC(=O)c3ccc(S(=O)(=O)N4CCc5ccccc5C4)cc3)nc12 the results were A549 tox-1 -13%, Nrf2 activator 2%, TrxR1 inh 6%[57.1 µM], Nrf2 block inconclusive, TrxR1 substrate 1%[57.1 µM], FLuc counter 3 -13%, A549 tox-2 -23% and Nrf2 ARE inh 6.5µM*.
Screening O=C1c2oc3ccccc3c(=O)c2C(c2ccc(Br)cc2)N1c1ccccn1 (configuration not stated) returned A549 tox-1 8%, Nrf2 activator 0%, TrxR1 inh 9%[57.1 µM] and TrxR1 substrate -6%[57.1 µM].
`C/C(=N\NC(=O)c1nnn(-c2nonc2N)c1CN1CCCCC1)c1ccccc1O` gave A549 tox-1 2%, Nrf2 activator -1%, TrxR1 inh 16%, Nrf2 block inconclusive, GALK inhibitor 21% and TrxR1 substrate -2%.
Screening Cn1c(=O)n(C)c2cc(NS(=O)(=O)c3ccc(Cl)cc3)c(NCc3ccccc3)cc21 returned A549 tox-1 -9%, Nrf2 activator inconclusive, TrxR1 inh inconclusive, Nrf2 block inconclusive and TrxR1 substrate 70%.
